In PubChem BioAssay (EPA / NIEHS):
Results filed as inconclusive are left out. Calls of active or inactive are those of the source. How the source made its calls, unless noted: active means hit-call score of the fitted dose curve at least 0.9, where 1 is the maximum; inactive means score below 0.9.

Columns and labels:
[1] = molecular target: Paired box protein Pax-6 (Homo sapiens) (UniProt P26367); assay: ATG_Pax6_CIS: Attagene CIS-FACTORIAL HepG2 Assay for human Paired Box 6 (PAX6) (AID 2282956); conditions: HepG2 CIS-FACTORIAL PAX6 reporter transcription, RNA readout; actives raise or lower the signal
How it was run: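 Multiplexed cis-reporter HepG2 system; 24 h treatment; reporter mRNA read by RT-PCR/CE fluorescence; bidirectional fit vs DMSO.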

[2] = ATG_PXRE_CIS: Attagene CIS-FACTORIAL HepG2 Assay for human Pregnane X Receptor Element (PXRE) (AID 2282957); conditions: HepG2 Attagene CIS-FACTORIAL PXRE reporter, mRNA; actives raise or lower the signal
How it was run: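 Cis-element reporter mRNA in human hepatoma HepG2 cells is measured 24 h post-dosing by RT-PCR, primer-extension labeling and capillary electrophoresis; gain or loss of signal is fitted relative to DMSO.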

[3] = ATG_PPRE_CIS: Attagene CIS-FACTORIAL HepG2 Assay for human Peroxisome Proliferator-activated Response Element (PPRE) (AID 2282958); conditions: HepG2 PPRE cis-element reporter, Attagene transcription factor profiling; actives raise or lower the signal
How it was run: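 Read-out: fluorescent reporter mRNA fragments resolved by capillary electrophoresis after RT-PCR. HepG2 cells carried transiently transfected PPRE-driven cis reporter constructs and were dosed for 24 h; gain or loss of signal fitted relative to DMSO.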

[4] = ATG_RORE_CIS: Attagene CIS-FACTORIAL HepG2 Assay for human RAR-related Orphan Receptor Element (RORE) (AID 2282959); conditions: HepG2 Attagene cis-factorial RORE reporter, mRNA; actives raise or lower the signal
How it was run: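 Readout: fluorescent reporter mRNA by RT-PCR plus capillary electrophoresis, 24 h after dosing transfected HepG2 cells. Endogenous transcription factor activity on a cis promoter element is measured. Gain or loss of signal fitted against DMSO.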

[5] = ATG_Sox_CIS: Attagene CIS-FACTORIAL HepG2 Assay for human SRY-box transcription factor (SOX) (AID 2282960); conditions: HepG2 Attagene cis-factorial SOX reporter, mRNA; actives raise or lower the signal
How it was run: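 Read-out: fluorescent RT-PCR products of SOX1-linked reporter transcripts resolved by capillary electrophoresis, fitted bidirectionally against DMSO. Transiently transfected HepG2 cells, 24 h after chemical exposure, endogenous transcription factor activity.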

[6] = molecular target: Transcription factor Sp1 (Homo sapiens) (UniProt P08047); assay: ATG_Sp1_CIS: Attagene CIS-FACTORIAL HepG2 Assay for human Specificity Protein 1 (Sp1) (AID 2282961); conditions: HepG2 Sp1 cis-reporter transcription, actives raise or lower the signal
How it was run: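 Read-out: fluorescence of 6-FAM-labeled, HpaI-digested RT-PCR products separated by capillary electrophoresis. HepG2 cells carried transfected cis-element reporter units and were exposed to chemicals for 24 h; gain or loss of signal fitted relative to DMSO.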

[7] = ATG_SREBP_CIS: Attagene CIS-FACTORIAL HepG2 Assay for human Sterol Regulatory Element Binding (SREBP) (AID 2282962); conditions: HepG2 Attagene cis-factorial SREBP reporter, mRNA; actives raise or lower the signal
How it was run: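 mRNA induction of transfected cis-promoter reporters in HepG2 cells, 24 h post-dose. Detection: RT-PCR with 6-FAM-labelled products, HpaI digest, capillary electrophoresis. DMSO served as negative control and baseline.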

[8] = molecular target: Signal transducer and activator of transcription 3 (Homo sapiens) (UniProt P40763); assay: ATG_STAT3_CIS: Attagene CIS-FACTORIAL HepG2 Assay for human Signal Transducer and Activator of Transcription 3 (STAT3) (AID 2282963); conditions: HepG2, Attagene cis-factorial STAT3 reporter transcription; actives raise or lower the signal
How it was run: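 After a 24 h compound incubation, total RNA from MRTU-transfected HepG2 cells was converted to cDNA and reporter sequences PCR-amplified, labelled and profiled by capillary electrophoresis. Gain and loss of signal were referenced to DMSO.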

[9] = ATG_TA_CIS: Attagene CIS-FACTORIAL HepG2 Assay for human TA Basal Promoter (AID 2282964); conditions: HepG2 Attagene CIS-factorial TA basal promoter reporter; actives raise or lower the signal
How it was run: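 Transient MRTU transfection of HepG2 preceded 24 h compound exposure. Reporter mRNA levels were then read by RT-PCR with capillary electrophoresis, and this background-control endpoint was fitted bidirectionally to DMSO.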

[10] = ATG_TCF_b_cat_CIS: Attagene CIS-FACTORIAL HepG2 Assay for human T-Cell-Factor with beta-catenin (TCF/b-cat) (AID 2282965); conditions: HepG2 TCF/beta-catenin cis-reporter transcription, actives raise or lower the signal
How it was run: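 Endogenous transcription factor activity is captured through cis-promoter reporter constructs transiently introduced into human HepG2 liver cells. Induced reporter mRNA is measured after 24 h and fitted bidirectionally relative to DMSO.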

[11] = ATG_TAL_CIS: Attagene CIS-FACTORIAL HepG2 Assay for human TAL Basal Promoter (AID 2282966); conditions: HepG2 Attagene cis-factorial TAL promoter reporter; actives raise or lower the signal;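 further: background control endpoint measuring basal TAL promoter reporter mRNA not a specific factor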
How it was run: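 In this cell-based multiplex, HepG2 liver cells bearing cis-promoter reporter constructs are dosed for 24 hours. Total RNA is reverse-transcribed and amplified, labelled fragments are sized by capillary electrophoresis, and signal changes are fitted bidirectionally versus DMSO.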

[12] = ATG_TGFb_CIS: Attagene CIS-FACTORIAL HepG2 Assay for human Transforming Growth Factor (TGF) (AID 2282967); conditions: HepG2 Attagene CIS TGFb reporter, mRNA transcription; actives raise or lower the signal
How it was run: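 After a 24-hour incubation with compound, transfected HepG2 cells were lysed for RNA; reporter cDNA was amplified, fluorescently end-labeled and separated by CE. DMSO served as baseline for bidirectional fits.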

[13] = ATG_VDRE_CIS: Attagene CIS-FACTORIAL HepG2 Assay for human Vitamin D Receptor Element (VDRE) (AID 2282968); conditions: HepG2 VDRE cis-reporter transcription, actives raise or lower the signal
How it was run: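 In transiently transfected HepG2 liver cells, gain or loss of reporter mRNA after 24 h exposure is scored relative to DMSO, using fluorescence detection by capillary electrophoresis of RT-PCR products.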

[14] = molecular target: X-box-binding protein 1 (Homo sapiens) (UniProt P17861); assay: ATG_Xbp1_CIS: Attagene CIS-FACTORIAL HepG2 Assay for human X-box Binding Protein 1 (XBP1) (AID 2282972); conditions: HepG2 XBP1 cis-element reporter, Attagene multiplex; actives raise or lower the signal
How it was run: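 Fluorescence-labelled cDNA fragments from reporter transcripts, separated by capillary electrophoresis, give the signal. Source: HepG2 cells transfected with promoter-driven reporter units, harvested 24 h post-dose. DMSO served as reference for bidirectional curve fitting.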

[15] = ATG_M_19_TRANS: Attagene TRANS-FACTORIAL HepG2 Assay for M19 Transcription Factor (Internal Marker) (AID 2282974; active means hit-call score of the fitted dose curve at least 0.9, where 1 is the maximum); conditions: HepG2 Attagene TRANS-FACTORIAL M19 internal marker reporter
How it was run: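 24 h chemical exposure of transiently transfected HepG2 (MRTU library). RNA → oligo(dT) RT → PCR → 6-FAM labelling → HpaI cut → CE fluorescence. Positive-direction fit vs DMSO baseline; background internal-marker readout.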

[16] = ATG_GAL4_TRANS: Attagene TRANS-FACTORIAL HepG2 Assay for GAL4 (Internal Marker) (AID 2282976; active means hit-call score of the fitted dose curve at least 0.9, where 1 is the maximum); conditions: HepG2 Attagene TRANS GAL4 internal marker reporter
How it was run: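 RT-PCR/capillary electrophoresis readout of reporter mRNA. HepG2, transient MRTU transfection (GAL4-UAS reporters), 24 h compound exposure. Background-control endpoint, positive direction vs DMSO baseline.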

[17] = molecular target: Estrogen receptor (Homo sapiens) (UniProt P03372); assay: ATG_ERa_TRANS: Attagene TRANS-FACTORIAL HepG2 Assay for human Estrogen Receptor alpha (ERa) (AID 2282970; active means hit-call score of the fitted dose curve at least 0.9, where 1 is the maximum); conditions: HepG2 Attagene TRANS ERa GAL4 reporter, mRNA
How it was run: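 After 24 h of compound treatment, RNA from HepG2 cells bearing transfected GAL4-UAS reporter constructs is converted to cDNA, amplified and fluorescently labelled. Capillary electrophoresis resolves the ERa-linked reporter; DMSO serves as negative control.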

[18] = molecular target: Estrogen-related receptor gamma (Homo sapiens) (UniProt P62508); assay: ATG_ERRg_TRANS: Attagene TRANS-FACTORIAL HepG2 Assay for human Estrogen-Related Receptor gamma (ERRg) (AID 2282977; active means hit-call score of the fitted dose curve at least 0.9, where 1 is the maximum;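 further: hits increase reporter signal over DMSO so potencies reflect activators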); conditions: HepG2 Attagene TRANS reporter, ERRg transactivation
How it was run: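 HepG2 cells transiently transfected with multiplexed GAL4-UAS reporter units and chimeric NR-Gal4 constructs were exposed to test chemicals for 24 h. Reporter mRNA was measured by RT-PCR, 6-FAM primer extension, HpaI digestion and capillary electrophoresis; gain-of-signal versus DMSO.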

[19] = molecular target: Steroid hormone receptor ERR1 (Homo sapiens) (UniProt P11474); assay: ATG_ERRa_TRANS: Attagene TRANS-FACTORIAL HepG2 Assay for human Estrogen-Related Receptor alpha (ERRa) (AID 2282971; active means hit-call score of the fitted dose curve at least 0.9, where 1 is the maximum); conditions: HepG2 Attagene TRANS reporter, ERRa transactivation
How it was run: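 Transfected HepG2, 24 h dosing, ERRa-Gal4 chimera driving GAL4-UAS reporter. Readout: reporter mRNA via RT-PCR plus capillary electrophoresis (fluorescence). Positive direction vs DMSO control.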

[20] = molecular target: Nuclear receptor subfamily 1 group I member 3 (Homo sapiens) (UniProt Q14994); assay: ATG_CAR_TRANS: Attagene TRANS-FACTORIAL HepG2 Assay for human Constitutive Androstane Receptor (CAR) (AID 2282969; active means hit-call score of the fitted dose curve at least 0.9, where 1 is the maximum;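 further: activators raise reporter mRNA above DMSO so AC50 marks induction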); conditions: HepG2 Attagene TRANS-FACTORIAL CAR reporter
How it was run: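 Readout is reporter mRNA induction, quantified by fluorescent primer extension and capillary electrophoresis after RT-PCR. Cells were HepG2 transiently carrying chimeric NR-Gal4 constructs with GAL4-UAS reporters, treated for 24 h; activity scored upward from DMSO.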

Measured: AC50

Sequence of X-box-binding protein 1 (Homo sapiens) (P17861 whole entry, looked up, the tested form may be a part): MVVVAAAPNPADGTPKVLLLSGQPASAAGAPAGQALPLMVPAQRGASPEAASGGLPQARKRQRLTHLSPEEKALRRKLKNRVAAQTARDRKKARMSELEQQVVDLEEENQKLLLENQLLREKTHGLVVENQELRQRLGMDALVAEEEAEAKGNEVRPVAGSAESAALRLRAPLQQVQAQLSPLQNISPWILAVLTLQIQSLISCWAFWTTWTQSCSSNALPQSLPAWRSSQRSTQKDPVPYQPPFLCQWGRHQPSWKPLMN
Sequence of Paired box protein Pax-6 (Homo sapiens) (P26367 whole entry, looked up): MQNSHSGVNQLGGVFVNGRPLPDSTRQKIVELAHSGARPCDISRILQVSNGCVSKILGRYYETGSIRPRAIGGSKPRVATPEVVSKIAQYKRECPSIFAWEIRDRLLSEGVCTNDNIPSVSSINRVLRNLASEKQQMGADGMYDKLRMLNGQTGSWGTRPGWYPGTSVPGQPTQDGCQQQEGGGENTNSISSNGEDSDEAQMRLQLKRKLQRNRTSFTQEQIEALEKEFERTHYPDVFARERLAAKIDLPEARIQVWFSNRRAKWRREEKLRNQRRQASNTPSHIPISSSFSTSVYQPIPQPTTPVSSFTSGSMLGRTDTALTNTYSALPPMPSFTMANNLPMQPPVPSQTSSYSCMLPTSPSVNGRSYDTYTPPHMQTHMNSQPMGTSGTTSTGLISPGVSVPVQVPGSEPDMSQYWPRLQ
Sequence of Transcription factor Sp1 (Homo sapiens) (P08047 whole entry, looked up): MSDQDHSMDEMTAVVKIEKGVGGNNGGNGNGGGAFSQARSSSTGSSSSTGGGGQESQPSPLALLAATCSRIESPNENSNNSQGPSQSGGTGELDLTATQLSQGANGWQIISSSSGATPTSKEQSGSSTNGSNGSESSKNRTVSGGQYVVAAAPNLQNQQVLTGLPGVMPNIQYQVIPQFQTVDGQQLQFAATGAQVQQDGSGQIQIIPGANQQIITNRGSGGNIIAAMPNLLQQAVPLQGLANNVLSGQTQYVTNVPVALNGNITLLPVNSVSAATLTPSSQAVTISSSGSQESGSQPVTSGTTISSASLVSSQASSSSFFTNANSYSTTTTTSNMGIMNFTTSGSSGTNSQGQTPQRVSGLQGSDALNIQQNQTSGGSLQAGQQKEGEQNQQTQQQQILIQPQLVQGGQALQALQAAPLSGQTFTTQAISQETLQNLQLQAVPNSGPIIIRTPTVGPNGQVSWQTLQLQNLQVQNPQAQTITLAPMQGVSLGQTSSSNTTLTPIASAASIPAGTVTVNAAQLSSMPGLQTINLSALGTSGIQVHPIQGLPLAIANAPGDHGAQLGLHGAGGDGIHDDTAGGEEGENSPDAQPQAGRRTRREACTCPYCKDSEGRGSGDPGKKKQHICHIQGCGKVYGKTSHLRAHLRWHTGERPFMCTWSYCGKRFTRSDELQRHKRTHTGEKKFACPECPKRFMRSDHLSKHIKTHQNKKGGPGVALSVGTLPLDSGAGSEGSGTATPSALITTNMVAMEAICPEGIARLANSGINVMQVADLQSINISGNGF
Sequence of Signal transducer and activator of transcription 3 (Homo sapiens) (P40763 whole entry, looked up): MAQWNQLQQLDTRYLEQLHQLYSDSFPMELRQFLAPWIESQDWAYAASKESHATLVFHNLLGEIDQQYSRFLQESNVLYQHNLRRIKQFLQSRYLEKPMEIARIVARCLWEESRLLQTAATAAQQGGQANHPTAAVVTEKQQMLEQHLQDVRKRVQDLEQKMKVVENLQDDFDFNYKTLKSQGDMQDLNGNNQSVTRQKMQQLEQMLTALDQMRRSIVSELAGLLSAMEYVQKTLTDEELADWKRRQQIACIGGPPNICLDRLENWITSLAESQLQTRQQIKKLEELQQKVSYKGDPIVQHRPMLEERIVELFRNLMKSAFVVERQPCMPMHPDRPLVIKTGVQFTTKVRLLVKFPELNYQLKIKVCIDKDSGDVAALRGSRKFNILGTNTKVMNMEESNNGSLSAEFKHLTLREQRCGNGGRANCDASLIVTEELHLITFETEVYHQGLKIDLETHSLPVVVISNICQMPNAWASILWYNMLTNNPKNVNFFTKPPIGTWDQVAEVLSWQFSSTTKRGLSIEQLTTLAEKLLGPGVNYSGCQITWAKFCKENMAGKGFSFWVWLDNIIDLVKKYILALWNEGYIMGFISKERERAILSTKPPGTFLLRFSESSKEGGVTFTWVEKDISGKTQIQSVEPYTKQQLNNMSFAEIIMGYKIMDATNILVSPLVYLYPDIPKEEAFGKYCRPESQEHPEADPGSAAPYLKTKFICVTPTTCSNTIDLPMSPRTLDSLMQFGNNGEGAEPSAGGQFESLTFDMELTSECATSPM
Sequence of Estrogen receptor (Homo sapiens) (P03372 whole entry, looked up, the tested form may be a part): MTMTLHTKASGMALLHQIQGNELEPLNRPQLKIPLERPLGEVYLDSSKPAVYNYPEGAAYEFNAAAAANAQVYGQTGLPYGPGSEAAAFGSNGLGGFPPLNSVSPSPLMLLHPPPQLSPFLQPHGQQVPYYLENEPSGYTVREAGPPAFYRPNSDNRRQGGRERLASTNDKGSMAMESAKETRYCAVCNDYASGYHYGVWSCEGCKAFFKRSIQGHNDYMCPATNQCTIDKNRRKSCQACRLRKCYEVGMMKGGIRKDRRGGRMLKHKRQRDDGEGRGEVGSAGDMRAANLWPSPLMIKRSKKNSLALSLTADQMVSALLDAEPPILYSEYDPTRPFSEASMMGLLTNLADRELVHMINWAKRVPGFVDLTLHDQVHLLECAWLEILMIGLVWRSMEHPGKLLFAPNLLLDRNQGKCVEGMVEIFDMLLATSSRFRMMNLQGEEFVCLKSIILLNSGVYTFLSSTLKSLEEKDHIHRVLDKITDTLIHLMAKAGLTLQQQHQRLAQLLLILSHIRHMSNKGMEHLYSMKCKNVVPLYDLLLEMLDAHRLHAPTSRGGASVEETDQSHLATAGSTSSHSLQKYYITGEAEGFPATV
Sequence of Estrogen-related receptor gamma (Homo sapiens) (P62508 whole entry, looked up, the tested form may be a part): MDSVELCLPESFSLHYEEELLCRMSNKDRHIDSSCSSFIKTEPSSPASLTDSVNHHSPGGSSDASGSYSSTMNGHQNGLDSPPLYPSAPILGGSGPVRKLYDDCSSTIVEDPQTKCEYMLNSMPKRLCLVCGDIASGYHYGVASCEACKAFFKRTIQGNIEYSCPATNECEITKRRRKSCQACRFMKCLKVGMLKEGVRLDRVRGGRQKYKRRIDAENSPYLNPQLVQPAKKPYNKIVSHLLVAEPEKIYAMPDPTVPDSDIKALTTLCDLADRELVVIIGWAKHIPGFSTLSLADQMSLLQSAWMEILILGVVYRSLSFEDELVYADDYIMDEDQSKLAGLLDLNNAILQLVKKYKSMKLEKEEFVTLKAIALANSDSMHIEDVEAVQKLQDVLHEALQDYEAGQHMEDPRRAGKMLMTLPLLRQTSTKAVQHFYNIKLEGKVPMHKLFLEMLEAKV
Sequence of Nuclear receptor subfamily 1 group I member 3 (Homo sapiens) (Q14994 whole entry, looked up, the tested form may be a part): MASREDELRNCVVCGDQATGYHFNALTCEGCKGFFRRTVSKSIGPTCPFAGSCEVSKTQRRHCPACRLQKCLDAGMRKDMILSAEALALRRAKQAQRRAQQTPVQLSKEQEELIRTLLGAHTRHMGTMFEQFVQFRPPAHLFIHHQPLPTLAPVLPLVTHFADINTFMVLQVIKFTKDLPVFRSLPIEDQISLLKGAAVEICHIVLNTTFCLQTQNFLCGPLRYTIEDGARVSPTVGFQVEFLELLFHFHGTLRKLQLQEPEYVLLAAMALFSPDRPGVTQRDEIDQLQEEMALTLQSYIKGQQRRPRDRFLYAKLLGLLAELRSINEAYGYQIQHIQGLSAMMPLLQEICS
Sequence of Steroid hormone receptor ERR1 (Homo sapiens) (P11474 whole entry, looked up, the tested form may be a part): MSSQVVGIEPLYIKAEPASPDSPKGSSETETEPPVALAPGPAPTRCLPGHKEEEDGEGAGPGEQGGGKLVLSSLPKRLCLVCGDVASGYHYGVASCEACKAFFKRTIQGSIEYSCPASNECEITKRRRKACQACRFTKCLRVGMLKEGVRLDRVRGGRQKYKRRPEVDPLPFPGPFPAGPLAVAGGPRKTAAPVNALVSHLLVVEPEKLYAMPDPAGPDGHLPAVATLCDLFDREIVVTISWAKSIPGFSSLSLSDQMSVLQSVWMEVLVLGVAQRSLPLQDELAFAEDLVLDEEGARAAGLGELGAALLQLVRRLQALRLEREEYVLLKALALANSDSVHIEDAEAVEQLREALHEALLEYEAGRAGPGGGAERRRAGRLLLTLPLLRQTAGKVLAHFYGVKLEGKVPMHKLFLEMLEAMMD

CC(=O)[C@H]1[C@H](C#N)C[C@H]2[C@@H]3CC=C4C[C@@H](O)CC[C@]4(C)[C@H]3CC[C@@]21C
inactive: [1] | [2] | [3] | [4] | [5] | [6] | [7] | [8] | [9] | [10] | [11] | [12] | [13] | [14] | [15]

FC(F)=C(F)OC(F)(F)C(F)(F)C(F)(F)F
inactive: [1] | [2] | [3] | [4] | [5] | [6] | [7] | [8] | [9] | [10] | [11] | [12] | [13] | [14] | [15] | [16]

Cc1oncc1C(=O)Nc1ccc(C(F)(F)F)cc1
inactive: [1] | [2] | [4] | [5] | [6] | [7] | [8] | [9] | [10] | [11] | [12] | [17] | [14] | [16]
active: [3] 100 µM

Nc1ccc(Oc2ccc(N)c(N)c2)cc1
inactive: [1] | [2] | [5] | [6] | [7] | [8] | [9] | [11] | [12] | [13] | [17] | [14] | [16] | [18]
active: [3] 58.4 µM | [4] 27.5 µM

O=c1cc[nH]c(=S)[nH]1
inactive: [1] | [2] | [3] | [4] | [5] | [6] | [7] | [8] | [9] | [10] | [11] | [17] | [19] | [14] | [18]

CCC(C)C=O (configuration not stated)
inactive: [1] | [2] | [3] | [4] | [5] | [6] | [7] | [8] | [9] | [10] | [11] | [12] | [13] | [14] | [15]

CCO[Si](CCCN=C=O)(OCC)OCC
inactive: [1] | [3] | [4] | [5] | [6] | [7] | [8] | [9] | [10] | [11] | [13] | [20] | [14] | [15]
active: [2] 13.9 µM

CC(C)=CCC[C@H](C)CCO
inactive: [1] | [2] | [3] | [4] | [5] | [6] | [7] | [8] | [9] | [10] | [11] | [12] | [17] | [14] | [16]

COCC(C)N (configuration not stated)
inactive: [1] | [3] | [4] | [5] | [6] | [7] | [8] | [9] | [10] | [11] | [12] | [13] | [14] | [15]
active: [2] 83.6 µM
